The campaign covered roughly 350,000 compounds. About 9,900 (2.8%) were called active. Entries that show only a call come without a potency. Not shown: some 15% with an inconclusive outcome. Calls follow the shape of the dose curve; as a rule, active = well fitted activation curve with a large enough effect; inconclusive = small, poorly fitted or top-dose-only effect; inactive = no such curve, though single readings can be large or run the other way. The sample as a whole holds a higher share of actives than the screen did.
Experiment: A quantitative high throughput screen for small molecules that induce DNA re-replication in MCF 10a normal breast cells. Also: nearly all actives have a fitted effect of over 50% in size.
Settings: MCF 10A DNA re-replication, Hoechst nuclear intensity, 48 h; series mostly up to 46.1 µM
From the text: H Molecular Libraries Probe Production Network [MLPCN]
NIH Chemical Genomics Center [NCGC]
Assay Provider: Melvin DePamphilis, NICHD, NIH
Eukaryotic cells normally restrict genome duplication to once per cell division. When this process is aberrant, DNA re-replication occurs when cells reinitiate DNA replication before the first round of replication is complete. DNA re-replication induces the DNA damage response, arrests cell proliferation, and triggers apoptosis. The cell cycle components cyclin A, Cdt-1, Cdc6 and geminin are critical regulators of this process and their misregulation results in DNA re-replication in normal and cancer cells. To identify compounds that induce re-replication in normal cells, an image-based assay was used to measure DNA content of nuclei, as detected by the fluorescent DNA binding dye, Hoechst. Cell nuclei were imaged by a fluorescence scanning plate imager and compounds that induce DNA re-replication were identified by the increase of nuclei with elevated fluorescence intensity
For screening, 250 cells in 5 uL/well were dispensed into black clear 1536-well plates (Aurora) using a solenoid-based dispenser. Following transfer of 23 nL compound or DMSO vehicle by a pin tool, the plates were incubated 48 hr at 37 C and 5% CO2. After addition of 1 uL/well Hoescht stain, the plates were incubated 40 min at 37 C, 5% CO2 and total intensity of fluorescent objects (nuclei) were enumerated by an Acumen Explorer Ex3 (TTP LabTech) fluorescence scanning plate imager (405 nm excitation, 500-530 nm emission).
Keywords: NIH Roadmap, MLPCN, MLI, MLSMR, qHTS, NCGC, DNA replication, cancer
Potency is read from the fitted curve at half-maximal effect.

| SMILES | Potency |
| --- | --- |
| CCn1nc(C)c(NC(=O)/C=C/c2ccc(OC)c(COc3ccc(Br)cc3)c2)c1C | 8.2 µM (active) |
| CCCN1CCn2c3c(c4cc(Br)ccc42)CCCC31 (stereo unspecified) | 23.1 µM (active) |
| COc1ccccc1CNC(=O)c1cc(=O)c2ccccc2o1 | inactive |
| Nn1c(SCC(=O)Nc2nccs2)nnc1-c1ccco1 | inactive |
| COc1ccc(CCNC(=O)COC(=O)c2cc(=O)c3ccccc3o2)cc1 | inactive |
| COc1ccc(S(=O)(=O)N2CCN(C(C)C(=O)Nc3ccc(C(C)C)cc3)CC2)cc1 (stereo unspecified) | inactive |
| COc1ccc(CCNC(=O)COC(=O)c2ncc(Cl)c(Cl)c2Cl)cc1OC | inactive |
| O=C1NC(c2ccncc2)Nc2sc3c(c21)CCCC3 (stereo unspecified) | inactive |
| O=C(COC(=O)c1cccnc1Cl)NC12CC3CC(CC(C3)C1)C2 | inactive |
| O=C(CCc1nnc(Cc2ccc3c(c2)OCO3)o1)NCCc1ccccc1Cl | 20.6 µM (active) |
| CCOC(=O)c1sc(NC(=O)CSc2ncccn2)c(C#N)c1C | 14.6 µM (active) |
| COc1ccc2nc(Nc3nc(-c4ccncc4)cs3)sc2c1 | inactive |
| O=C(Nc1cccc(Br)c1)C1CC(=O)N(C2CCCC2)C1 (stereo unspecified) | inactive |
| Cc1cccc2c1N(CC(=O)OC(C)C)C(=O)C2=O | inactive |
| NC(=O)C1CCN(C(=O)c2cc(S(=O)(=O)N3CCN(c4ccccc4)CC3)ccc2Cl)CC1 | inactive |
| CC(C)Oc1ccc(CC(=O)NNC(=S)Nc2ccc(Br)cc2)cc1 | 16.4 µM (active) |
| CC1C(C)N(C(=O)CCl)c2ccccc2N1C(=O)CCl (stereo unspecified) | 7.31 µM (active) |
| CCN(C(=O)COC(=O)Cc1c(F)cccc1Cl)c1c(N)n(Cc2ccccc2)c(=O)[nH]c1=O | inactive |
| CC(NC(=O)c1ccccc1)C(=O)Nc1ccccc1 (stereo unspecified) | inactive |
| CCn1nnc2cc(C(=O)Nc3ccc(C(=O)OC(C)C)cc3)ccc21 | inactive |
| CCCc1nc(SCC(=O)N2CCCC2)c2c(=O)n(C)c(=O)n(C)c2n1 | inactive |
| CCCc1cc(=O)[nH]c(SCC(=O)Nc2ccc(C(=O)Nc3ccccc3OC)cc2)n1 | inactive |
| O=C(O)/C=C/c1cn(-c2ccccc2)nc1-c1cccs1 | inactive |
| Cc1ccc(S(=O)(=O)NC2CCCCCC2)cc1 | inactive |
| Cc1cc(NC(=O)CSc2nnc(-c3ccco3)n2N)no1 | inactive |
| O=C1OC[C@@H]2CCCN2C(=O)[C@H](CC(=O)N(CCO)Cc2ccccc2)C/C=C\CC[C@@H]1Cc1ccc(F)cc1 | inactive |

| SMILES | Potency |
| --- | --- |
| COc1ccc(S(=O)(=O)N2CCN(CC(=O)N3c4ccccc4CC3C)CC2)cc1OC (stereo unspecified) | inactive |
| C[C@H](NC(=O)c1[nH]cnc1C(=O)Nc1nccs1)c1ccccc1 | inactive |
| CCc1nnc(NC(=O)c2cc(S(=O)(=O)N3CCN(CC)CC3)ccc2Cl)s1 | inactive |
| S=C1SCN(CCN2CCOCC2)CN1Cc1ccccc1 | inactive |
| CC(=O)c1c(C)[nH]c(C(=O)COC(=O)c2cccs2)c1C | inactive |
| CCCc1ccc(-c2c(C)sc(NC(=O)c3ccnn3C)c2C#N)cc1 | 16.4 µM (active) |
| Cc1ccc(/C=N/NC(=O)c2sccc2OCc2ccc(F)cc2)cc1 | 6.51 µM (active) |
| S=c1[nH]c(-c2cccs2)cn1-c1ccccc1 | inactive |
| O=S(=O)(O)c1cc2onnc2c2ccccc12 | inactive |
| O=C1CCC/C=C/C[C@@H](CC(=O)N(CCO)Cc2ccccc2)C(=O)NC[C@H](c2ccccc2)O1 | inactive |
| NC(=O)Nc1ccc(C(=O)OCC(=O)NC2CCCc3ccccc32)cc1 (stereo unspecified) | inactive |
| C=CC1=C(C(=O)O)N2C(=O)[C@@H](NC(=O)/C(=N\OCC(=O)O)c3csc(N)n3)[C@H]2SC1 | inactive |
| CC(C)(CNC(=O)c1ccc(Cl)c(S(=O)(=O)N2CCc3ccccc3C2)c1)N1CCOCC1 | 5.8 µM (active) |
| O=C(O)/C=C/c1cn(Cc2ccccc2)nc1-c1cccs1 | inactive |
| CC(=O)Nc1ccc(S(=O)(=O)NC(C)C(=O)OCCOc2ccc(F)cc2)cc1 (stereo unspecified) | inactive |
| CN(CC(=O)Nc1ccc(F)c(F)c1F)C(=O)C1CC(=O)N(C2CCCC2)C1 (stereo unspecified) | inactive |
| COc1ccccc1CSc1nc2ccccc2[nH]1 | 8.2 µM (active) |
| O=C1c2ccccc2[C@@H]2C[C@@H](O)[C@H](Nc3ccccc3Cl)CCN12 | inactive |
| CC1CCCCC1NC(=O)COC(=O)Cc1ccc(Cl)cc1 (stereo unspecified) | inactive |
| COc1cc(NS(=O)(=O)c2ccc(N/C=C(\C=O)c3nc4cc(Cl)ccc4o3)cc2)nc(OC)n1 | 20.6 µM (active) |
| Cc1noc(C)c1NC(=O)Nc1cccc2c1O[C@H](CN(C)S(=O)(=O)c1c(C)noc1C)[C@@H](C)CN([C@H](C)CO)C2=O | inactive |
| COc1ccc(Br)cc1C(=O)NC(=S)Nc1cc(-c2nc3ccccc3[nH]2)ccc1C | inactive |
| COCc1cc(C)nc2sc(C(=O)NC3CCCCC3)c(N)c12 | inactive |
| COc1ccc(-c2ccc3c(c2)C2CC3CCN2CCC#N)cc1 (stereo unspecified) | inactive |
| CCOC(=O)/C(C#N)=C/c1cn(CCC(=O)O)nc1-c1ccc(Br)cc1 | inactive |
| CCCCCCC(=O)Nc1nc(C)c(-c2csc(Nc3cc(Cl)ccc3OC)n2)s1 | inactive |

| SMILES | Potency |
| --- | --- |
| CCSc1nsc(NC(=O)Nc2cccc(C(C)=O)c2)n1 | 16.4 µM (active) |
| CCOc1ccc(S(=O)(=O)N2CCC(C(=O)NCC(=O)Nc3cccc(Cl)c3C)CC2)cc1 | inactive |
| O=C1C=C(c2ccnc3cc(Cl)ccc23)C[C@@H](c2ccc3c(c2)OCO3)C1 | inactive |
| Cc1cccc(NC(=O)CN2CCN(CC(=O)NCC3(N4CCCCC4)CCCCC3)CC2)c1C | inactive |
| O=C(COC(=O)c1ccc(F)cc1)NCC1COc2ccccc2O1 (stereo unspecified) | inactive |
| C[C@]12CCC(=O)C=C1C=CC1C2CC[C@@]2(C)C1CC[C@@]21CCC(=O)O1 (stereo partly specified) | inactive |
| NS(=O)(=O)c1ccc(CNC(=S)NC(=O)c2ccco2)cc1 | inactive |
| CCCN(CC(=O)Nc1ccccc1C)C(=O)c1cc(=O)[nH]c2ccccc12 | inactive |
| O=C(O)CSCC(=O)Nc1cccc(C(F)(F)F)c1 | inactive |
| Cc1ccc(NS(=O)(=O)c2ccc(N/N=C/c3ccccc3OCC(=O)O)c([N+](=O)[O-])c2)c(C)c1 | inactive |
| O=C(c1cc2ccccc2o1)N1CCN(S(=O)(=O)c2ccc(Cl)s2)CC1 | inactive |
| COc1cc(OC)c(C(=O)Nc2ccccc2-c2ccccc2)cc1OC | 18.4 µM (active) |
| CC(C)c1nc2ccc(C(=O)O)cc2[nH]1 | 11.6 µM (active) |
| N#CCc1c[nH]c2ccc([N+](=O)[O-])cc12 | inactive |
| CC(=O)NC1=NN(C(C)=O)C(C)(c2ccc(C)cc2)S1 (stereo unspecified) | inactive |
| COC1=CC(=O)OC(C)(c2ccccc2)C1 (stereo unspecified) | inactive |
| CCCn1c(=NC(C)=O)c(C(=O)OCC)cc2c(=O)n3ccccc3nc21 | inactive |
| CC[C@]12c3[nH]c4ccc(Cl)cc4c3CCN1C(=O)[C@@H](CC(=O)NCCN1CCOCC1)C[C@@H]2C(=O)N1CCN(C(=O)C2CC2)CC1 | inactive |
| COC(=O)c1ccc(C)c(NC(=O)Cn2c(C)csc2=O)c1 | inactive |
| Cc1ccc(OCc2nc(C#N)c(N3CCCC3)o2)cc1 | inactive |
| CC1CCCCC1NCC(=O)Nc1ccccc1C(=O)Nc1ccccc1 (stereo unspecified) | inactive |
| CSc1ncccc1C(=O)Nc1cccc(S(=O)(=O)N2CCOCC2)c1 | inactive |
| COc1ccccc1C(CNC(=O)c1cccc(S(=O)(=O)Nc2ccc(F)cc2)c1)N(C)C (stereo unspecified) | inactive |
| O=C1C=CN2CCCC2CC1 (stereo unspecified) | inactive |
| COc1ccc(CN(C)C(=O)c2cc(-c3ccc(C)cc3C)nc3ccccc23)c(OC)c1OC | 23.1 µM (active) |
| CC(=O)NC1=NN(C(C)=O)C(C)(CCS(=O)(=O)c2ccc(Cl)c(Cl)c2)S1 (stereo unspecified) | inactive |

| SMILES | Potency |
| --- | --- |
| COc1ccc(/C=N/Nc2nc3ccccc3c(=O)[nH]2)cc1 | inactive |
| CCC1S/C(=N/N=C/c2ccco2)NC1=O (stereo unspecified) | inactive |
| OCC[C@H]1C[C@@H](O)[C@H](O)[C@@]2(OCCc3ccccc32)O1 | inactive |
| CCOc1cc(C=NNC(=O)CCCC(=O)NN=Cc2ccc(O)c(OCC)c2)ccc1O | inactive |
| O=C1c2ccccc2C(=O)N1CCC#Cc1ccc2cc(C3(O)CCCCC3)oc(=O)c2c1 | inactive |
| CC(=O)c1cc(C#N)c(N2CCCCC2)nc1C | inactive |
| CC(C)[C@@H](C(=O)OCC(=O)c1ccc2c(c1)NC(=O)CO2)N1C(=O)c2ccccc2C1=O | inactive |
| CCOc1ccc(NC(=O)CN(C)C(=O)CSc2ccccc2)cc1OCC | inactive |
| OCCN1CCN(CCO)C1=S | inactive |
| COC(C/C=C/C(=O)[C@@H](C)OCc1ccccc1)OC | 18.4 µM (active) |
| O=C(CSc1nccn1-c1cccc(F)c1)NC1CCCC1 | inactive |
| N#Cc1nc(COc2ccc(-c3ccccc3)cc2)oc1NCc1cccnc1 | 7.94 µM (active) |
| COc1ccccc1-n1nnnc1SCC(=O)NC(=O)Cc1ccccc1 | inactive |
| COc1ccc(/C=C/C(=O)Nc2ccc(C)cc2)cc1S(=O)(=O)N1CCOCC1 | inactive |
| CCCN(C(=O)COC(=O)CNS(=O)(=O)c1ccc(NC(C)=O)cc1)C1CCS(=O)(=O)C1 (stereo unspecified) | inactive |
| C(=N/Nc1cc(N2CCOCC2)nc(N2CCOCC2)n1)/c1ccccc1 | 23.1 µM (active) |
| COc1ccc(NC(=O)CNC(=O)Cc2ccccc2)cc1OC | inactive |
| CCCc1cc(=O)[nH]c(SCC(=O)Nc2ccc(S(=O)(=O)N3CCCC3)cc2)n1 | inactive |
| O=C(O)c1ccc(N/N=C/c2cn(-c3ccccc3)nc2-c2cccs2)cc1 | 23.1 µM (active) |
| C/C(=N\Nc1ccccc1)c1cccs1 | inactive |
| COc1ccc(C(=O)Nc2ccc(N3CCC(C)CC3)cc2)cc1Br | inactive |
| O=C(CN1CCC(O)(c2ccccc2)CC1)Nc1ccc2c(c1)OCCO2 | inactive |
| COc1ccc(-c2n[nH]c(C)c2-c2ccc(OC)c(OC)c2)c(O)c1 | 16.4 µM (active) |

— PubChem BioAssay AID624296 (National Center for Advancing Translational Sciences (NCATS), 2012)
